PubChem BioAssay (NCATS)
Unmarked numbers belong to inactive results. Records with an inconclusive call do not appear. Entries that show only a call come without a potency. Active and inactive are the calls of the source. Unless noted, calls come from the whole dose curve; as a rule, active = well fitted curve in the direction sought with a large enough effect; inconclusive = small, poorly fitted or top-dose-only effect, or another doubt; inactive = no such curve, though single readings can be large; an effect the other way counts as inactive or inconclusive.

Legend:
[1] = qHTS for Inhibitors of Plasmodium falciparum (CP250) proliferation (AID 504320)
Method in brief: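 Erythrocytes infected with P. falciparum line (0.3% parasitemia, 2.5% hematocrit final) incubated with compounds 72 h at 37 °C, 5% CO2; SYBR Green lysis buffer added, fluorescence read next day. Normalized to 0.29 uM artemisinin and DMSO.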

[2] = biological target: Atrial natriuretic peptide receptor 1 (Homo sapiens) (UniProt P16066); assay: Natriuretic polypeptide receptor (hNpr1) antagonism - Pilot CMLD screen (AID 1347052; calls by dose curve;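 note: HEK293 cells with hNpr1 stimulated by hNppA peptide at 0.1 nM; cGMP level read as GloSensor luciferase luminescence after agonist stimulation; series mostly up to about 9.2 µM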)
[3] = biological target: Cytochrome P450 3A4 (Homo sapiens) (UniProt P08684); assay: qHTS Assay for Inhibitors and Substrates of Cytochrome P450 3A4 (AID 884); note: potency is the fitted concentration of half-maximal effect; nearly all actives have a fitted effect of over 50% in size
Method in brief: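 20 nM human CYP3A4 with 25 uM Luciferin-PPXE (at KM) in 200 mM KPO4, preincubated 10 min with compound; NADPH regeneration started a 60 min RT reaction. Luciferin detected by luminescence, normalized to 57 uM ketoconazole as full inhibition.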

[4] = biological target: Cytochrome P450 3A4 (Homo sapiens) (UniProt P08684); assay: qHTS Assay for Activators of Cytochrome P450 3A4 (AID 885); note: nearly all actives have a fitted effect of over 65% in size
Method in brief: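 Quantitative HTS format: compounds preincubated with 20nM human CYP3A4 and Luciferin-PPXE substrate at KM, reaction started by NADPH regeneration, stopped after 60 min, luciferase luminescence read 20 min later.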

Chain of Atrial natriuretic peptide receptor 1 (Homo sapiens) (P16066 whole entry, looked up): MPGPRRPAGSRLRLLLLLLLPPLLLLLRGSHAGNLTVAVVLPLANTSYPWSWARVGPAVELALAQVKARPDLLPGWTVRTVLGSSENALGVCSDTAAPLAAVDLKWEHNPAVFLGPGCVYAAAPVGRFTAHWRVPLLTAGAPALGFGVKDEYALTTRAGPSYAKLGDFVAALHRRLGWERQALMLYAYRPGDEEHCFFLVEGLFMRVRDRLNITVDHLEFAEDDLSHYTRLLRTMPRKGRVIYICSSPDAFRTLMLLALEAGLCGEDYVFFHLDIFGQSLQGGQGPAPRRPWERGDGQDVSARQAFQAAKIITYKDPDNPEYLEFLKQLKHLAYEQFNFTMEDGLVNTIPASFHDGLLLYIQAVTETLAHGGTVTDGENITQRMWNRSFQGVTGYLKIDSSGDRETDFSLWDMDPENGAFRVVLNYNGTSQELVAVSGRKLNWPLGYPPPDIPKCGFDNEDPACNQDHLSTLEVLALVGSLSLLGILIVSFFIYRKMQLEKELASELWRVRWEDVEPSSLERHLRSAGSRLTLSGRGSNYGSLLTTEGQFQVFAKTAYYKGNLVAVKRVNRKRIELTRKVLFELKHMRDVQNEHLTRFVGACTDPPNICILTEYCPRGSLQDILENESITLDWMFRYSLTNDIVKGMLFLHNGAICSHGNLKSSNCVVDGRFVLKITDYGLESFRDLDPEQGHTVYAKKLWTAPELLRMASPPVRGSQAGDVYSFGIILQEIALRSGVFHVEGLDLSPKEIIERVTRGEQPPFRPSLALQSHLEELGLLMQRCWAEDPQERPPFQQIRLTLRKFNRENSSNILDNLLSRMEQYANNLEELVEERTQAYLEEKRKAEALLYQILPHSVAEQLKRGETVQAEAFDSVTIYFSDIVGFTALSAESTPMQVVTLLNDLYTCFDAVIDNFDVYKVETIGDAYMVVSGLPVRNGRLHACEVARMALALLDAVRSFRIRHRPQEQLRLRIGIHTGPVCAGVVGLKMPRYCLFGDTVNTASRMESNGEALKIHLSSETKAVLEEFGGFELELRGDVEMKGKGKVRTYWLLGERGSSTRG
Chain of Cytochrome P450 3A4 (Homo sapiens) (P08684 whole entry, looked up): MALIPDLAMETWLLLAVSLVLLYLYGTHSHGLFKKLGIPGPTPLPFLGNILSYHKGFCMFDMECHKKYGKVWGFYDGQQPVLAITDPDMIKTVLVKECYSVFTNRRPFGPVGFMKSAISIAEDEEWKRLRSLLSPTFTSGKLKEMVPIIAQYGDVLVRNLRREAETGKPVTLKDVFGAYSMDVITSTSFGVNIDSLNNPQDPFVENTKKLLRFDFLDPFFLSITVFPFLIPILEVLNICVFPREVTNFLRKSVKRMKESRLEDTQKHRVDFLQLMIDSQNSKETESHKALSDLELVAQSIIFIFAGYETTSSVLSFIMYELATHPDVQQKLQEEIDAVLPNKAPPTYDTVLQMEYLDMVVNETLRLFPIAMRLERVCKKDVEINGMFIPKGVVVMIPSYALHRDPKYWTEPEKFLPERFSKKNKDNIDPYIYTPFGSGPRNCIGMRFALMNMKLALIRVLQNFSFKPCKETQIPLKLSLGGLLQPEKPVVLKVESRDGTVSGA

SMILES | Potency [1] | Potency [2] | Potency [3] | activity change, positive = activation [4]
COC(=O)C1=C(C(=O)OC)[C@@H]2N(Cc3ccccc3)c3ccccc3[C@@]23C[C@@H](CO)N=C3N1 | inactive | inactive |  | 
Cc1cc2c(c(=O)n1Cc1ccccc1)[C@H]1O[C@](c3ccsc3)(Cc3ccccc31)O2 | inactive | inactive |  | 
C#CCN1C(=O)[C@]2(OC[C@@H]3Cc4ccccc4[C@@H]3C=C2C)c2ccccc21 | inactive | inactive |  | 
COC1=C[C@H](C(=O)N[C@H]2CCCC[C@H]2NC(C)=O)[C@@]2(C)Cc3ccccc3[C@@H]2CC1=O | inactive | inactive |  | 
Cc1ccc(C=CC2=C[C@]3(C)C[C@]2(C)[C@H](c2ccc(C)cc2)CC3=O)cc1 | inactive | inactive |  | 
CCCCCCC#Cc1cc(OC)c(OC)cc1C(N1CC(C)c2ccccc21)N1CC(C)c2ccccc21 (stereo not drawn) |  | inactive | 3.16 µM (active) | -88.3% [at 11.4 µM]
